Several values for one entry are separate records, joined by “and”; a condition that tells them apart may be missing. Equal values may be shown once. The campaign covered roughly 260,000 compounds. About 1,500 (0.58%) were called active. Another 5% or so got no clear call; they are omitted.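 How the source made its calls: active means inhibition above a set limit at one or more doses, reproduced on every date tested; inconclusive means results disagree between test dates, or hit never tested in dose response; inactive means the rest.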 A selection follows. Results with a measured potency or affinity are listed apart.
target: Virion infectivity factor (Human immunodeficiency virus type 1 group M subtype B (isolate BH10)) + Virion infectivity factor (Human immunodeficiency virus type 1 group M subtype B (isolate BRU/LAI)) + Virion infectivity factor (Human immunodeficiency virus type 1 group M subtype B (isolate PCV12)) + Virion infectivity factor (Human immunodeficiency virus type 1 group M subtype B (isolate HXB2)) + DNA dC->dU-editing enzyme APOBEC-3G (Homo sapiens) (UniProt P69720+P69721+P69722+P69723+Q9HC16); test: HIV-1 Vif–A3G interaction blockers – biochemical, TR-FRET, GST-Vif 1-94, biotin-A3G peptide, dose response retest, primary screen (AID 1117319); details: TR-FRET GST-Vif / biotin-A3G peptide binding; active compounds read high;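 further: Vif residues 1-94 fused to GST binding biotinylated APOBEC3G peptide 110-148; 0% = full assay without inhibitor and 100% = GST in place of GST-Vif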

inhibition, inactive:
COC(Cc1n[nH]c(=S)n1-c1ccc(Cl)cc1)OC -7.57%
COC(Cc1nnc(SC)n1-c1ccccc1)OC 6.71%
Cc1ccc(C2N(c3ccccc3)C(=S)N3CCCN23)cc1 (configuration not stated) 19.3%
Nc1ccc(C(=O)Nc2ccc3c(O)cc(S(=O)(=O)O)cc3c2)cc1 29.1%
Nc1ccc(C(=O)Nc2ccc3cc(S(=O)(=O)O)ccc3c2)cc1 7.06%
CC(=O)Nc1ccc2c(O)cc(S(=O)(=O)O)cc2c1 19.9%
O=C(O)c1cc(S(=O)(=O)O)cc(Nc2c3ccccc3nc3ccccc23)c1O 5.42%
O=C(O)c1cc2cc(S(=O)(=O)O)ccc2cc1O 26.7%
O=S(=O)(O)c1ccc(O)c2cc(Nc3ccccc3)ccc12 -8.31%
O=C(O)c1cc(NS(=O)(=O)c2ccc3ccccc3c2)ccc1O -12.2%
COc1ccccc1Nc1ccc2c(O)cc(S(=O)(=O)O)cc2c1 15.2%
COc1ccccc1CNC(=O)CNC(=O)Cn1cnc2ccccc2c1=O 8.94%
COC(=O)c1c(NC(=O)C2(C)Cc3ccccc3C(=O)O2)sc2c1CCCC2 (configuration not stated) 20.6%
O=C(Nc1nnc(Cc2ccccc2)s1)C1CCC1 6.12%
NC(=O)CN(N=Nc1cccc([N+](=O)[O-])c1)c1cccc([N+](=O)[O-])c1 10.3%
COc1ccccc1C(=O)NC(CCSC)C(=O)NNC(=O)c1ccc(F)cc1 (configuration not stated) -6.52%
CCCN(C(=O)c1cc(S(=O)(=O)N(C)c2ccc(OCC)cc2)ccc1C)C1CCS(=O)(=O)C1 (configuration not stated) 2.41%
Cc1nnc(SCC(=O)Nc2ccccc2)n1CCc1ccccc1 -1.11%
CC1(C)CC(NS(=O)(=O)c2ccccc2)CC(C)(C)N1 13.5%
CC1(C)CC(NC(=O)C(c2ccccc2)c2ccccc2)CC(C)(C)N1 -4.99%
CC(C)(C)c1cc(NC(=O)CCSc2nnc3ccccn23)cc(C(C)(C)C)c1 -5.51%
O=C1/C(=C\c2ccc3c(c2)OCO3)CCC/C1=C/c1ccc2c(c1)OCO2 1.07%
O=C1CCCC/C1=C/Nc1ccc(C(=O)O)cc1 28.3%
O=C1CCC/C1=C/Nc1ccc(Cl)cc1 -0.33%
O=C1/C(=C/Nc2ccc3c(c2)OCO3)CCc2ccccc21 27.2%
CC(C)(C)NC(=O)Cn1c(=O)c(=O)n(Cc2ccccc2)c2ccc(Cl)cc21 -13.9%
NS(=O)(=O)c1ccc(NC(=S)N2CCN(c3ccc(Cl)c(Cl)c3)CC2)cc1 -1.39%
Cc1ccc(-n2ncc3c(NCc4cccnc4)ncnc32)cc1C -0.06%
CC(=O)Nc1ccc2c(COC(=O)CC3Sc4ccccc4NC3=O)cc(=O)oc2c1 (configuration not stated) -2.31%
COCCN(C(=O)COC(=O)CCn1c(C)csc1=O)c1c(N)n(Cc2ccccc2)c(=O)[nH]c1=O 3.17%
COC(=O)C(N)Cc1ccc(O)c(O)c1 (configuration not stated) 21.5%
COC(=O)[C@@H](N)Cc1ccc(O)cc1 1.26%
CC(NC(=O)Cn1cnnn1)C12CC3CC(CC(C3)C1)C2 (configuration not stated) -1.37%
COc1ccc(/C=N/NC(=O)CCN2CCN(c3ccccc3)CC2)c(OC)c1OC 8.69%
O=C(CCN1CCN(c2ccccc2)CC1)N/N=C/c1ccccc1O -5.36%
O=C(Cc1csc(N2CCOCC2)n1)N/N=C/c1ccc(Cl)cc1Cl -5.97%
O=C(Cc1csc(N2CCOCC2)n1)N/N=C/c1ccccc1C(=O)O 6.57%
Cc1cccc(NC(=S)NCc2ccc(F)cc2)c1 -7.76%
Cc1nn(C)c(Cl)c1C(=O)NCC(=O)O -8.59%
CCN1CCCC1Cn1cnc2c([nH]c3cccc(Cl)c32)c1=O (configuration not stated) 32.2%
Cc1ccc(S(=O)(=O)n2nc(OC(=O)c3ccco3)cc2N)cc1 7.76%
COc1ccc(OC)c(NC(=O)COC(=O)c2ccc(S(=O)(=O)N3CCCCC3)cc2)c1 -4.24%
COc1ccc(OCCCC(=O)OC(C)C(=O)Nc2ccc(S(N)(=O)=O)cc2)cc1 (configuration not stated) 1.05%
CC1CCC(NC(=O)c2cc(Cl)nc3ccccc23)CC1 (configuration not stated) -9.79%
Cc1noc(/C=C/c2ccco2)c1S(=O)(=O)N1CCC(C(=O)N2CCc3ccccc32)CC1 10.8%
Cc1noc(/C=C/c2ccco2)c1S(=O)(=O)N1CCC(C(=O)N2CCc3ccccc3C2)CC1 26.3%
CCOC(=O)c1c(C)[nH]c(C(=O)CSc2nnnn2-c2ccc(C)cc2)c1C -6.65%
CCOc1cc(C)c(Cl)cc1S(=O)(=O)N(CC)CC -2.91%
CC1CCCN(S(=O)(=O)c2ccc(S(=O)(=O)NC(C)c3cccs3)cc2)C1 (configuration not stated) -0.23%
CCOc1ccc(NC(=O)CC(=O)Nc2ccc(OCC)cc2)cc1 3.52%
COc1ccc(C(=O)NC2c3ccccc3-c3ccccc32)cc1 6.08%
Cc1[nH]c2ccccc2c1Cc1nnc(SCC(N)=O)o1 9.95%
C=CCSc1nnc(Cc2c(C)[nH]c3ccccc23)o1 12.5%
Cc1ccc(CNC(=O)COC(=O)Cn2nc(C)c([N+](=O)[O-])c2C)cc1 2.03%
NC(=S)N=Nc1c(O)[nH]c2ccc(F)cc12 14.4%
Cc1ccc2[nH]c(O)c(N=NC(N)=S)c2c1 16.9%
CNC(=S)NNc1nncc2ccccc12 -3.6%
CC(C)n1cnc2c(=S)nc[nH]c21 14.2%
O=C(CSc1nnnn1-c1cccc2ccccc12)N1CCOCC1 10.1%
CCC(C(=O)O)N1C(=O)/C(=C/c2cccn2C)SC1=S (configuration not stated) 21.2%
CC(C)C(C(=O)O)N1C(=O)/C(=C/c2cccn2C)SC1=S (configuration not stated) 5.17%
CC(=C\c1ccccc1)/C=C1/SC(=S)N(C(C(=O)O)C(C)C)C1=O (configuration not stated) -2.28%
CC(/C=C1\SC(=S)N(C(C(=O)O)C(C)C)C1=O)=C\c1ccccc1 (configuration not stated) 9.15%
CN(CCC#N)C(=O)COC(=O)c1ccccc1OCc1ccccc1Cl 23.6%
CCCCCCOc1ccc(N2C(=O)CC(N(CCc3ccc(S(N)(=O)=O)cc3)C(C)=O)C2=O)cc1 (configuration not stated) -1.36%
CN1/C(=C/C(=S)NC(=O)C2CCC2)C(C)(C)c2ccccc21 3.95%
CCn1c(SCC(=O)NCc2cccs2)nnc1-c1cccs1 2.35%
Cc1cccc(NC(=O)CCS(=O)(=O)c2ccc(Br)cc2)c1 3.92%
CCc1ccc(NC(=O)CCS(=O)(=O)c2ccc(Br)cc2)cc1 11.1%
CCOc1ccccc1NC(=O)CCN1CCN(S(=O)(=O)c2ccc(Br)cc2)CC1 -2.68% and -11.1%
CCOc1ccc(NC(=O)CCS(=O)(=O)c2ccc(C)cc2)cc1 -2.94%
Cc1ccc(S(=O)(=O)CCC(=O)Nc2ccc(Br)cc2)cc1 21.8%
CCN(CC)c1ccc(NC(=O)CCS(=O)(=O)c2cccc3nsnc23)c(C)c1 12.7%
Cc1cccc(C)c1NC(=O)CCS(=O)(=O)c1ccc(Br)cc1 -1.3%
O=C(CCS(=O)(=O)c1ccc(Br)cc1)Nc1ccccc1Cl 24.5%
O=C(CN(Cc1ccc(F)cc1)C(=O)CNS(=O)(=O)c1ccccc1)NCc1ccco1 -1.61%
CC(=O)N1CCN(S(=O)(=O)c2ccc(Cl)cc2F)CC1 -2.38%
CC(C)c1nc(SCC(=O)N2CC(=O)Nc3ccccc32)c2ccccc2n1 -15.6%
C#CCOCCOCCOCCNc1nc(N2CCN(C(=O)[C@H](CO)n3cc([C@@H](N)C(C)C)nn3)CC2)nc(N2CCN(C(=O)[C@H](CCC(=O)O)n3cc([C@@H](N)CCCCN)nn3)CC2)n1 19.7%
Cc1ccccc1-n1nc2c(c1NC(=O)c1cc3ccccc3o1)CS(=O)(=O)C2 0.92%
COc1ccc(F)cc1CN1CCN(C(=O)CCC(=O)Nc2nnc(C(C)C)s2)CC1 1.87%
O=C(Nc1cccc(C(F)(F)F)c1)Oc1ccccc1N1CCOCC1 4.5%
COc1ccc(Cl)cc1NC(=O)CCS(=O)(=O)c1ccc(C)cc1 0.29%
COc1ccc([N+](=O)[O-])cc1NC(=O)CCS(=O)(=O)c1ccc(Br)cc1 23.2%
COC(=O)c1ccccc1NC(=O)CCS(=O)(=O)c1ccc(Br)s1 -6.38%
Cc1ccccc1NC(=O)CCS(=O)(=O)c1ccc(Br)cc1 19.3%
CCNC(=O)CSc1nnc(-c2cc(-c3ccc(Cl)cc3)nc3ccccc23)o1 -0.32%
O=C(OCc1cn([C@H]2CN(CC3CCCCC3)[C@@H](c3ccc(Cl)cc3)C[C@@H]2O)nn1)c1ccccc1 -2.33%
CC1CCCCC1NC(=O)CSc1nnc(COc2ccc(Cl)cc2)o1 (configuration not stated) 3.41%
Cc1nc(-c2ccc(S(=O)(=O)Nc3ccc(Br)cc3Cl)s2)cs1 -10.4%
O=C(NCCCCNC(=O)C(F)(F)F)C(F)(F)F 0.85%
O=C(NCCCCCCCCCNC(=O)C(F)(F)F)C(F)(F)F 3.63%

Source: PubChem BioAssay AID1117319 (Southern Research Institute, 2015)
